Measurements: PubChem BioAssay AID1893 (NMMLSC, 2009)
The whole screen tested about 5,900 compounds, of which about 120 (2%) were called active. No stated cut-off is given here; in the data, active means percent response mostly above about 71% (no sharp cut-off); inactive means mostly below about 38%. Not all results are given here.

System: MEKK2 (MAP3K2) mutant PB1 domain binding MEK5, human
Assay: mutant MEKK2 PB1-MEK5 binding signal retest – biochemical, single concentration, multiplex bead flow cytometry, confirmation (AID 1893);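 further: higher means compound restores mutant binding toward wildtype level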
Conditions: Alexa488-MEK5 binding to MEKK2 mutant, at 10 µM, active compounds read high

Percent response, inactive:
O=C(NCCCN1CCCCCC1)C1CC(=O)N(C2CCCC2)C1 (configuration not stated) -29%
O=C(/C=C/Nc1ccccc1)c1cnc(-c2ccccc2)s1 7%
CC(C)CC(=O)NC(=S)Nc1cc(C(=O)O)ccc1Cl -1%
Cc1cccc(-c2ncc(CN3CCC(CO)(CCCc4ccccc4)CC3)cn2)c1 9%
CCCCNC(=O)N1CCCC(N(C)CCc2ccc(OC)c(OC)c2)C1 (configuration not stated) -2%
Cc1ccccc1CCN(CC(=O)NC1CCCCC1)C(=O)c1csnn1 -24%
CN(C)CC(O)COc1ccc(C(C)(C)c2ccc(OCC(O)CN(C)C)cc2)cc1 (configuration not stated) 48%
CCNC(=O)CSc1nc(-c2ccccc2)cs1 -1%
O=C(c1ccc(Br)o1)N(c1ccccn1)C1CCCCC1 3%
Cc1ccc(N2C(=O)CC(N3CCSCC3)C2=O)c(C)c1 (configuration not stated) 2%
COc1ccccc1N=C(C)C1=C(O)COC1=O 7%
CN(C)c1ccc(/C=C2\NC(=S)N(Cc3ccccc3)C2=O)cc1 -10%
Cc1c(S(=O)(=O)NCc2ccccc2)c(=O)n(C)c(=O)n1C 2%
Cc1cccc(OCC(O)CN2CCN(CCN3C(=O)c4cccc5cccc(c45)C3=O)CC2)c1C (configuration not stated) 3%
CCOC(=O)c1c(-c2ccccc2)csc1NC(=S)NC(=O)c1ccccc1 0%
Cn1ccc(=Nc2ccc(NC(=O)c3ccc(N=c4ccn(C)c5ccc([N+](=O)[O-])cc45)cc3)cc2)cc1 28%
CCN(CC)CCOCCOc1ccc(Cl)c2ccccc12 22%
O=C(O)CCCC(=O)Nc1ccc(Oc2cccc(C(F)(F)F)c2)nc1 4%
COc1ccc(SC[C@H](Cc2ccccc2)N2CCN(CCc3ccccc3)CCC2=O)cc1 16%
Cc1cccn2c(=O)c(/C=C3\SC(=S)N(CC(C)C)C3=O)c(NCCCOC(C)C)nc12 -25%
O=C(NCCCN1CCCCCC1)c1ccc(N2CCCC2=O)cc1 38%
COCCN1C=C2C(=O)C(C)(OC(=O)C3CCCC3)C(=O)C=C2C=C1c1ccsc1 (configuration not stated) -2%
COc1ccc(CNC(=O)C2CCN(S(C)(=O)=O)CC2)cc1 4%
COc1cccc(/C=N\NC(=O)C2=NNC(=O)C2C)c1O (configuration not stated) 1%
CCCCOC(=O)c1ccc(N2C(=O)CC(N3CCN(C/C=C/c4ccccc4)CC3)C2=O)cc1 (configuration not stated) 12%
C/C(=N\NC(=O)CNC(=O)C(c1ccccc1)c1ccccc1)c1ccc(C)cc1 7%
CCO[C@H]1OC(C(=O)N2CCOCC2)=C[C@@H](c2ccc3c(c2)OCO3)[C@@H]1CCCO 4%
O=C(CCCO)N/N=C/c1cc(Br)ccc1O -1%
COc1ccc(C(=O)NCC(=O)N/N=C/c2ccc([N+](=O)[O-])o2)cc1OC -10%
COc1cccc(NC(=S)NCCCN2CCOCC2)c1 6%
CCN(CC)CCCNC(=O)c1ccc2c(=O)n(Cc3ccc4c(c3)OCO4)c(=S)[nH]c2c1 7%
CC(=O)N1CCN(S(=O)(=O)c2ccc(C)c([N+](=O)[O-])c2)C1C(C)C (configuration not stated) -1%
COCC(C)NC(=O)COc1nncc2ccccc12 (configuration not stated) -7%
COc1ccc(CCNC(=O)CSc2nnc3ccc(-c4ccncc4)nn23)cc1 6%
C#CCOCCOCCOCCNc1nc(N2CCN(C(=O)C([C@@H](C)CC)n3cc(C(N)COC(=O)C(F)(F)F)nn3)CC2)nc(N2CCN(C(=O)[C@H](CCCCN)n3cc(C(N)CC(C)C)nn3)CC2)n1 (some centres not stated) 52%
COc1ccccc1NC(=S)N1CCN(c2ccc(F)cc2)CC1 -8%
COc1ccc(C2CC(=O)Nc3cc(C)c(C)cc32)c(OC)c1OC (configuration not stated) 4%
Cn1c(=NC(=O)CSCC(=O)N2CCCCC2)sc2ccccc21 8%
COc1cccc(Nc2ncccc2C(=O)O)c1 -5%
CCOC(=O)CN(C)S(=O)(=O)c1ccc(-c2cc(C(=O)OC)sc2C(F)(F)F)cc1 -3%
CCOC(=O)c1cc2occc2n1CC(=O)N1CCN(C(=O)c2ccco2)CC1 -10%
COc1cccc(OC)c1C(=O)Nc1ccc(Cc2ccncc2)cc1 -2%
O=C(CN1CCN(C(=O)c2ccco2)CC1)Nc1ccc(Cl)c(C(F)(F)F)c1 7%
O=C(Cc1cccc2ccccc12)Nc1ccc2oc(-c3ccccc3)nc2c1 10%
COc1cc(-c2nnc(Cn3cc(C(F)(F)F)ccc3=O)o2)cc(OC)c1OC 1%
C=CCn1c(P(C)(=O)O)nc2ccccc21 -4%
Cn1c(C(=O)NCCCN2CCCCC2)cc2sccc21 10%
CCc1ccc(-c2nn(-c3ccccc3)cc2CSC(=N)N)cc1 68%
Cc1cn(COC/C=C/c2ccccc2)c(=O)[nH]c1=O 2%
O=C(CN1C(=O)c2cccnc2Oc2ccc(Cl)cc21)Nc1ccc(F)cc1 1%
COc1cc(-c2nc(-c3ccncc3)no2)cc(OC)c1OC 6%
O=C(Nc1ccn(Cc2ccccc2)n1)c1cccc(F)c1 -3%
Cc1ccc(N(CCC(=O)O)S(=O)(=O)c2cccc(C(F)(F)F)c2)cc1 1%
Cc1no[n+]([O-])c1COc1ccccc1/C=C1\NC(=S)NC1=O -5%
COC(=O)c1nc2n(n1)C(c1ccc([N+](=O)[O-])cc1)C(C(=O)Nc1ccc(Cl)cc1)=C(C)N2 (configuration not stated) 2%
COC(=O)c1c(NC(=O)COc2ccc(Cl)cc2Cl)sc2c1CC(C)(C)NC2(C)C 36%
CCOC(=O)N1CCN(CC(=O)n2c(C)c(C)c3ccccc32)CC1 -3%
FC(F)(F)c1nc(-c2ccccc2)ncc1-c1nnnn1-c1ccccc1 -6%
O=C(COC(=O)CNC(=O)c1ccco1)Nc1ccc(F)cc1 1%
O=C(Nc1cccnc1)c1cc(Cl)ccc1Cl 3%
O=C(O)C1CCN(c2ccc([N+](=O)[O-])cc2[N+](=O)[O-])CC1 6%
COC(=O)c1c(NC(=O)COC(=O)[C@@H](NS(=O)(=O)c2ccccc2)C(C)C)sc2c1CCC2 -1%
CC(C)(C)NC(=O)Cn1cnc([N+](=O)[O-])n1 -7%
Cc1cccc(OCCNC(=O)CSc2ccc(C(F)(F)F)cc2[N+](=O)[O-])c1 2%
CCC(C)OC(=O)C(C)Oc1ccc(-c2ccccc2)cc1 (configuration not stated) 10%
C[N+](C)(C)CCNC(=O)c1c(O)c2c([nH]c1=O)CCCC2 -3%
CCOc1ccc(C(c2c(C)[nH][nH]c2=O)c2c(C)[nH][nH]c2=O)cc1OCC -3%
Cc1[nH]c2ccc(S(N)(=O)=O)cc2c1C -1%
CN(C)CCCNC(=O)c1cc(C(=O)Cc2ccc(Cl)cc2)c[nH]1 3%
Cc1ccc2c(c1)C1CN(C)CCC1N2S(=O)(=O)c1ccc(Oc2ccc([N+](=O)[O-])cc2)cc1 (configuration not stated) 61%
O=C1NCC(=O)N(Cc2ccccc2)/C1=C/c1ccccc1 -16%
CCOC(=O)c1c(Cc2ccc(Cl)cc2)c[nH]c1C 0%
c1ccc(Nc2nc(N3CCOCC3)c3ccccc3n2)cc1 21%
Cc1nn(-c2ccccc2)c(C)c1NC(=O)CCl -2%
O=C(NCCC1=CCCCC1)c1ccc(Cl)c([N+](=O)[O-])c1 5%
COC(=O)C1=NN(c2ccccc2)C2C(=O)N(c3ccccc3OC)C(=O)C12 (configuration not stated) -1%
CCOC(=O)Cc1csc(NC(=O)CSc2nc(C)cc(=O)[nH]2)n1 -5%
Cc1ccc(CNC(=O)Cn2c(=O)c3sccc3n(Cc3cccc([N+](=O)[O-])c3)c2=O)cc1 2%
C=C(C)C1CC=C(C)/C(=N\NC(=O)CNc2ccccc2OC)C1 (configuration not stated) 10%
O=C(OCC1O[C@@H](OC(=O)c2cc(O)c(O)c(O)c2)[C@@H](OC(=O)c2cc(O)c(O)c(O)c2)[C@@H](OC(=O)c2cc(O)c(O)c(O)c2)[C@@H]1OC(=O)c1cc(O)c(O)c(O)c1)c1cc(O)c(O)c(O)c1 (some centres not stated) -34%
C=CCN(CC=C)S(=O)(=O)c1ccc(C(=O)Nc2sc3c(c2C(N)=O)CCCCC3)cc1 1%
FC(F)(F)c1cccc(N/N=C/c2ccccc2)c1 28%
CCCCN1C(=O)/C(=C(/C#N)C(N)=O)c2ccccc21 -2%
CCOc1ccc(S(=O)(=O)N(CC(=O)O)c2ccccc2)cc1 1%
O=C(O)/C=C\C(=O)Nc1ccc(OCc2ccccc2)cc1 -4%
Cc1nn(-c2ccccc2)c(NC(=O)c2cccs2)c(-c2ccc(Cl)cc2)c1=O -4%
O=C(O)/C(=C/c1cccnc1)NC(=O)c1ccccc1 1%
c1ccc2c(c1)C(=NC1CCCCC1)NC2=NC1CCCCC1 18%
O=C(NCCCN1CCN(c2ccc(F)cc2)CC1)Nc1ccc([N+](=O)[O-])cc1 26%

Percent response, active:
CCN1CCN(CCNC(=O)c2ccc(/C=C3/Sc4ccccc4N(Cc4cccc(C)c4)C3=O)cc2)CC1 79%
CCCCCCCCCCOC(=O)Cn1c(COc2ccc(C)cc2)[n+](C)c2ccccc21 74%
CCCCCCCCCCOC(=O)Cn1c(COc2cccc(OC)c2)[n+](C)c2ccccc21 115%
